Consider 37 compounds from PubChem BioAssay (NCATS).

Several values for one entry are separate records, joined by “and”; a condition that tells them apart may be missing. Identical values can stand only once. A number with no mark means an inactive call. Inconclusive results are not listed. Entries that show only a call come without a potency. Activity calls are given as the source filed them. The call rests on the fitted dose curve; in most records, active means well fitted curve in the direction sought with a large enough effect; inconclusive means small, poorly fitted or top-dose-only effect, or another doubt; inactive means no such curve, though single readings can be large; an effect the other way counts as inactive or inconclusive. Non-standard residues stand in square brackets, D forms with d. Residues, ends and D or L forms follow the SMILES beside them. *: point of attachment. Sta = CC(C)C[C@H](N)[C@@H](O)CC(=O)O; Isovaleryl = CC(C)CC(=O)*

Phospholipid hydroperoxide glutathione peroxidase GPX4 (Homo sapiens), sequence (P36969 whole entry, looked up): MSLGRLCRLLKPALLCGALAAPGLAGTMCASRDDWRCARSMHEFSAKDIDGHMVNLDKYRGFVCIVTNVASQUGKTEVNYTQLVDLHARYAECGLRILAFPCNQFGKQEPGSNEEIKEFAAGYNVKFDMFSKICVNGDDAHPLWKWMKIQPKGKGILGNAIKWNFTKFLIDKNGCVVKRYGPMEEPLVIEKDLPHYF

One assay has as its target Phospholipid hydroperoxide glutathione peroxidase GPX4 (Homo sapiens) (UniProt P36969). The assay is described as follows: Primary qHTS Assay for Inhibitors of Recombinant Selenoprotein Glutathione Peroxidase 4 (GPX4) (AID 1845192). Further: nearly all actives have a fitted effect of over 65% in size. Further: potency means the concentration at half of the fitted maximal effect. The settings on record: recombinant GPX4, GR-coupled NADPH fluorescence, 15 min; series mostly up to 50 µM. The gist of the method: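 NADPH consumption, followed by fluorescence at 340/450 nm between 0 and 15 min, reports GPX4 activity via coupled glutathione reductase (100 nM). Enzyme 200 nM was pre-exposed to compound 30 min; 0.5 mM cumene hydroperoxide and 1 mM GSH served as substrates.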
As for `CC(=O)N1CCN(c2ccc(OC[C@H]3CO[C@](Cn4ccnc4)(c4ccc(Cl)cc4Cl)O3)cc2)CC1`, the Potency result is “inactive”.
Take `CCN(CCO)CCCC(C)Nc1ccnc2cc(Cl)ccc12` (stereo unspecified): the activity change, negative = inhibition was -25.1% [at 4.52 µM] and 2.25% [at 4.52 µM].
As to `Nc1ccc(S(N)(=O)=O)cc1`, the Potency entry was “inactive”.
Regarding `Cc1c(C(=O)NN2CCCCC2)nn(-c2ccc(Cl)cc2Cl)c1-c1ccc(Cl)cc1`, the Potency result was “inactive”.
On the same count and under the same terms, then `O=C(c1ccccc1)c1ccc2n1CCC2C(=O)O` (stereo unspecified), with “inactive”.
In the case of `Cc1nc2n(c(=O)c1CCN1CCC(c3noc4cc(F)ccc34)CC1)CCCC2`, the Potency result was “inactive”.
Same read-out and setting: then `Cc1nc(Nc2ncc(C(=O)Nc3c(C)cccc3Cl)s2)cc(N2CCN(CCO)CC2)n1`, with “inactive”; and `O=c1c(O)c(-c2cc(O)c(O)c(O)c2)oc2cc(O)cc(O)c12`, with “inactive”; and `Nc1nc(Cl)nc2c1ncn2[C@H]1C[C@H](O)[C@@H](CO)O1`, with “inactive”.
The same measure, in the same setting: in the case of `Clc1ccc2c(N3CCN(CCCN4CCN(c5ccnc6cc(Cl)ccc56)CC4)CC3)ccnc2c1` it was “inactive”; in that of `O=C(O)c1cccc(-c2noc(-c3ccccc3F)n2)c1`, “inactive”.
For `C[C@H](Cc1ccc(O)c(O)c1)[C@@H](C)Cc1ccc(O)c(O)c1`, the Potency entry is “inactive”.
Regarding `CN1C(C(=O)Nc2ccccn2)=C(O)c2sccc2S1(=O)=O`, the Potency entry is “inactive”.
Take `Cc1cccc(C#Cc2ccccc2)n1`: the Potency result is “inactive”.
The same measure, in the same setting: in the case of `Nc1cccc2c1CN(C1CCC(=O)NC1=O)C2=O` (stereo unspecified) it was “inactive”.
On the same count and under the same terms, then `COC1=C(OC)C(=O)C(CCCCCCCCCCO)=C(C)C1=O`, with “inactive”; and `Oc1ccc(-c2nc(-c3ccc(F)cc3)c(-c3ccncc3)[nH]2)cc1`, with “inactive”; and `Cc1ccc(S(=O)(=O)NC(=O)NN2CC3CCCC3C2)cc1` (stereo unspecified), with “inactive”.
Turning to `CN(C)c1ccc2nc3ccc(=[N+](C)C)cc-3sc2c1`, the Potency entry is “inactive”.
The same measure, in the same setting: in the case of `Cc1cccc(CN2CCN(C(c3ccccc3)c3ccc(Cl)cc3)CC2)c1` (stereo unspecified) it was “inactive”; in that of `C[Se]CCC(N)C(=O)O` (stereo unspecified), “inactive”; in that of `NNc1nncc2ccccc12`, “inactive”.
Still for that read-out and setting: then `Cc1nccn1CC1CCc2c(c3ccccc3n2C)C1=O` (stereo unspecified), with “inactive”; and `CC(S)C(=O)NCC(=O)O` (stereo unspecified), with “inactive”; and `c1ccc2[nH]c(-c3cscn3)nc2c1`, with “inactive”.
Turning to `CN(C)[C@@H](CCOc1cccc2ccccc12)c1ccccc1`, the Potency result is “inactive”.
In the case of `NC(=O)Cc1cccc(C(=O)c2ccccc2)c1N`, the Potency result is “inactive”.
On the same count and under the same terms, then `Oc1ccc(OCc2ccccc2)cc1`, with “inactive”.
On the same count and under the same terms, in the case of `CC(C)CC(=O)N[C@H](C(=O)N[C@H](C(=O)N[C@@H](CC(C)C)[C@@H](O)CC(=O)N[C@@H](C)C(=O)N[C@@H](CC(C)C)[C@@H](O)CC(=O)O)C(C)C)C(C)C` (Isovaleryl-VV[Sta]A[Sta]-OH) it was “inactive”; in that of `Cc1ccc(C(=O)c2cc(O)c(O)c([N+](=O)[O-])c2)cc1`, “inactive”.
On the same count and under the same terms, in the case of `NS(=O)(=O)c1cc(C(=O)O)c(NCc2ccco2)cc1Cl` it was “inactive”; in that of `C[C@@H](c1ncncc1F)[C@](O)(Cn1cncn1)c1ccc(F)cc1F`, “inactive”.
As to `COC(=O)N[C@H](C(=O)N[C@@H](Cc1ccccc1)[C@@H](O)CN(Cc1ccc(-c2ccccn2)cc1)NC(=O)[C@@H](NC(=O)OC)C(C)(C)C)C(C)(C)C`, the Potency entry is “inactive”.
Same read-out and setting: in the case of `CCOC(=O)C(C)Oc1cccc2c(=O)n(CC(=O)Nc3ccc4c(c3)OCCO4)ccc12` (stereo unspecified) it was “inactive”; in that of `O=P(O)(O)C(O)(Cn1ccnc1)P(=O)(O)O`, “inactive”; in that of `CC1(C)CCC(C)(C)c2cc(NC(=O)c3ccc(C(=O)O)cc3)ccc21`, 10 µM (active).

The target of another assay is Luciferin 4-monooxygenase (Photinus pyralis) (UniProt P08659). Nature of the assay: Primary firefly luciferase (FLuc) qHTS assay for identification of artifact compounds. (AID 1845220). Further: nearly all actives have a fitted effect of over 60% in size. Further: potency means the concentration at half of the fitted maximal effect. Particulars: purified firefly luciferase, luminescence, 5 min; series mostly up to 54.1 µM. The gist of the method: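 FLuc 10 nM; luciferin 10 uM; ATP 10 uM; Tris-acetate pH 7.6, Mg-acetate 10 mM; 15 min RT preincubation; 5 min reaction; luminescence.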
As to `CCN(CCO)CCCC(C)Nc1ccnc2cc(Cl)ccc12` (stereo unspecified), the activity change, negative = inhibition is -0.741% [at 6.45 µM].
As for `Cc1nc(Nc2ncc(C(=O)Nc3c(C)cccc3Cl)s2)cc(N2CCN(CCO)CC2)n1`, the Potency result was “inactive”.
On the same count and under the same terms, then `COCCCOc1ccnc(CS(=O)c2nc3ccccc3[nH]2)c1C` (stereo unspecified), with “inactive”.
Consider `O=C(O)c1cccc(-c2noc(-c3ccccc3F)n2)c1`, for which the Potency is 0.0067 µM (active).
As to `Cc1nccn1CC1CCc2c(c3ccccc3n2C)C1=O` (stereo unspecified), the Potency result was “inactive”.

Test system in the next assay: not listed separately
The assay is described as follows: Primary fluorescence-based thiol-reactive (MSTI) qHTS assay for identification of artifact compounds. (AID 1845221). Further: nearly all actives have a fitted effect of over 65% in size. The settings on record: MSTI thiol-reactivity probe, 1 h; series mostly up to 53.8 µM. In a few lines: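 Compounds were incubated 1 h at room temperature in the dark with the MSTI probe (4 uM) in PBS pH 7.4, 2% DMSO. Signals were normalized between Acetyl-MSTI and MSTI.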
On the technique in general: Quantitative high-throughput screening tests each substance at several concentrations.
For the compound `CCN(CCO)CCCC(C)Nc1ccnc2cc(Cl)ccc12` (stereo unspecified), the activity change, negative = thiol reactive was -3.32% [at 6.41 µM].
Regarding `Cc1nc(Nc2ncc(C(=O)Nc3c(C)cccc3Cl)s2)cc(N2CCN(CCO)CC2)n1`, the Potency result is “inactive”.
Still for that read-out and setting: in the case of `COCCCOc1ccnc(CS(=O)c2nc3ccccc3[nH]2)c1C` (stereo unspecified) it was “inactive”; in that of `O=C(O)c1cccc(-c2noc(-c3ccccc3F)n2)c1`, “inactive”; in that of `Cc1nccn1CC1CCc2c(c3ccccc3n2C)C1=O` (stereo unspecified), “inactive”.
